Source: the supplement of paper PMC6555819

How the values were obtained:
Assay in all cases: PBM binding z-score (relative to random genomic background probes); higher = stronger binding; sequences stand for … in GC…GCGATTGACAGCGTAGAATGAAGG
[1] = test system: FXR:RXRa (NR concentration 270 nM, RXRa partner concentration 90 nM)
Summary of the method: (§1)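 Custom Agilent 4×180K protein-binding microarrays carried double-stranded probes. Their 34-nt variable regions held direct-repeat seeds, single-nucleotide variants, half-site ablations and random human genomic background sequences. Arrays were incubated 1 h with ligand-free nuclear receptor dimers in PBS pH 7.4, 2% milk, 0.02% Triton X-100, 1 mM DTT, 0.2 mg/mL BSA and 0.4 mg/ml salmon testes DNA. Antibodies against each partner (one per run) detected binding, and scanned fluorescence was regression-normalized. Binding z-scores use random background probes as reference.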

[2] = test system: LXRa:RXRa (NR concentration 270 nM, RXRa partner concentration 90 nM)
Summary of the method: as §1

[3] = test system: LXRa homodimer (NR concentration 270 nM)
Summary of the method: as §1

[4] = test system: LXRb:RXRa (NR concentration 270 nM, RXRa partner concentration 90 nM)
Summary of the method: as §1

[5] = test system: LXRb homodimer (NR concentration 270 nM)
Summary of the method: as §1

[6] = test system: PPARa:RXRa (NR concentration 270 nM, RXRa partner concentration 90 nM)
Summary of the method: as §1

[7] = test system: PPARg:RXRa (NR concentration 180 nM, RXRa partner concentration 90 nM)
Summary of the method: as §1

[8] = test system: PPARg:RXRa 270nM:90nM, anti-RXR (NR concentration 270 nM, RXRa partner concentration 90 nM)
Summary of the method: as §1

[9] = test system: PPARg:RXRa 30nM:10nM, anti-RXR (NR concentration 30 nM, RXRa partner concentration 10 nM)
Summary of the method: as §1

[10] = test system: PPARg:RXRa 90nM:30nM, anti-RXR (NR concentration 90 nM, RXRa partner concentration 30 nM)
Summary of the method: as §1

[11] = test system: PPARg:RXRa DBDmut IVT, anti-RXR (DBD mutation: RXRa K156A/R161A, NR concentration 270 nM, RXRa partner concentration 90 nM)
Summary of the method: as §1

[12] = test system: PPARg:RXRa IVT, anti-PPARg (NR concentration 270 nM, RXRa partner concentration 90 nM)
Summary of the method: as §1

[13] = test system: PPARg DBDmut:RXRa IVT, anti-PPARg (DBD mutation: PPARg1 K132A/R137A, NR concentration 270 nM, RXRa partner concentration 90 nM)
Summary of the method: as §1

[14] = test system: PPARg DBDmut IVT, anti-PPARg (DBD mutation: PPARg1 K132A/R137A, NR concentration 270 nM)
Summary of the method: as §1

[15] = test system: PPARg homodimer (NR concentration 180 nM)
Summary of the method: as §1

[16] = test system: PXR:RXRa (NR concentration 270 nM, RXRa partner concentration 90 nM)
Summary of the method: as §1

[17] = test system: PXR homodimer (NR concentration 270 nM)
Summary of the method: as §1

[18] = test system: RARa:RXR (NR concentration 270 nM, RXRa partner concentration 90 nM)
Summary of the method: as §1

[19] = test system: RARa homodimer (NR concentration 270 nM)
Summary of the method: as §1

[20] = test system: RARb:RXRa (NR concentration 270 nM, RXRa partner concentration 90 nM)
Summary of the method: as §1

Row | Sequence | PBM binding z-score [1] | PBM binding z-score [2] | PBM binding z-score [3] | PBM binding z-score [4] | PBM binding z-score [5] | PBM binding z-score [6] | PBM binding z-score [7] | PBM binding z-score [8] | PBM binding z-score [9] | PBM binding z-score [10] | PBM binding z-score [11] | PBM binding z-score [12] | PBM binding z-score [13] | PBM binding z-score [14] | PBM binding z-score [15] | PBM binding z-score [16] | PBM binding z-score [17] | PBM binding z-score [18] | PBM binding z-score [19] | PBM binding z-score [20]
1 | CCTACTGGGCCAAAGGTCAATGATTCCAATGCTC | 4.07 | 4.39 | 2.6 | 4.52 | 0.165 | 6.29 | 12.1 | 10.4 | 10 | 12.8 | 5.3 | 6.73 | 1.6 | 1.78 | 4.39 | 4.46 | 0.657 | 5.75 | 1.53 | 4.5
2 | CGGCAAAGTTCAACTAAGGTAACGTAAAGCACGC | 7.42 | 5.93 | 2.94 | 3.99 | 1.22 | 5.03 | 4.7 | 5.19 | 1.6 | 3.81 | 0.283 | 1.29 | -0.451 | -0.173 | 3.39 | 5.43 | 2.72 | 3.93 | 0.447 | 5.16
3 | AGAATGAGGTTATTAAGATCAGCGAATTGCGGTC | 1.3 | 1.23 | 0.0436 | 1.11 | -0.0862 | 2.49 | 1.47 | 1.85 | 0.288 | 1.29 | 3.16 | 2.5 | 0.614 | 0.292 | 0.609 | 1 | 0.607 | 1.22 | 0.18 | 1.27
4 | CCGGACAGGTGAAAGGTAACTCAGTCTGGTACGC | 0.736 | 0.472 | -0.206 | 0.874 | -0.858 | 3.17 | 4.79 | 5.2 | 3.2 | 5.45 | 1.68 | 2.68 | -0.561 | -0.876 | 0.751 | 0.988 | 0.241 | 1.91 | -0.413 | 1.46
5 | CGTCACAGTTCAACTAAGGTAACGTAAAGCACGC | 3.5 | 3.37 | 1.17 | 2.07 | 0.36 | 3.14 | 1.61 | 1.49 | 0.576 | 0.859 | 0.343 | 1.09 | 0.467 | 1.1 | 1.58 | 3.88 | 1.47 | 2.28 | 0.677 | 3.1
6 | GCTTGAAGATCAAGGTTAAGAAAGACTAAGCTAA | 0.0422 | 0.502 | -0.466 | 0.434 | -0.944 | 1.44 | 0.0751 | 0.707 | 0.116 | 0.552 | -0.184 | -0.042 | 0.0638 | -0.723 | -0.0355 | 0.112 | -0.655 | 0.675 | -0.598 | 0.778
7 | AATACAGGGTCACTATGCCAGAGTAGGTACGAAT | 5.56 | 4.68 | 1.16 | 3.79 | 1.06 | 5.44 | 6.37 | 4.87 | 2.05 | 3.73 | 3.26 | 4.74 | 1.77 | 1.8 | 1.62 | 2.9 | 0.523 | 3.67 | 1.11 | 4.01
8 | CCTACTGGGCCAAGGTCATTGGTCAGTCAAAGCA | 3.51 | 2.93 | 1.17 | 2.84 | -0.423 | 4.01 | 4.31 | 4.6 | 1.68 | 3.55 | 3.94 | 4.88 | -0.325 | -0.629 | 1.86 | 3.62 | 1.12 | 3.85 | 0.172 | 3.56
9 | ACTCGGAGGACAAAGGTCAGATCTACGCCAGTGA | 4.14 | 4.18 | 1.82 | 3.46 | 1 | 4.65 | 7.02 | 6.8 | 5.45 | 6.92 | 0.776 | 3.13 | 0.263 | -0.358 | 2.46 | 3.86 | 0.325 | 4.45 | 1.42 | 4.33
10 | CGTCCAAGGTGAAGGTCAGTGAAAGAGACTCGAA | 1.84 | 1.4 | -0.233 | 1.25 | -0.872 | 3.04 | 2.5 | 2.81 | 0.634 | 1.96 | 1.92 | 2.94 | -0.298 | -0.465 | 0.911 | 1.43 | -0.222 | 2.11 | 0.387 | 3.93
11 | CAGCCTAGGTCAGGGCCGGTATAGGAGGAACGTT | 1.62 | 0.777 | -0.703 | 0.466 | -1.51 | 1.97 | 0.482 | 0.692 | -0.326 | -0.0222 | 0.942 | 1.52 | -0.778 | -1.19 | 0.324 | 0.229 | -0.999 | 0.69 | -0.753 | 3.33
12 | GCTTGTAGATCAAGGTTCAGAAAGACTAAGCTAA | -0.0392 | 0.122 | 0.0153 | 0.103 | -0.768 | 2.44 | 4.87 | 5.28 | 3.39 | 5.82 | 1.07 | 1.53 | 0.321 | -0.08 | -0.171 | 0.124 | -0.087 | 0.533 | -0.997 | 0.339
13 | TCGTGTAGGTTACCAATGGGGCATTCAGCTTTCT | 0.486 | 1.81 | 0.0515 | 1.44 | 0.0224 | 1.43 | -0.0806 | 1.21 | 2.25 | 1.67 | 3.06 | 2.01 | 0.246 | 0.154 | 1.17 | 0.375 | -0.304 | 0.543 | -0.0616 | 1.31
14 | ACTAGCAGGCCAAGTTTGAGTCACTCAAACAAAG | -0.527 | -0.601 | -0.503 | -0.529 | -0.797 | -0.0783 | -0.147 | -0.486 | -0.4 | -0.496 | 0.376 | 0.193 | -0.678 | 0.262 | -0.297 | -0.433 | -0.248 | -0.0649 | -1.17 | 0.293
15 | CGTACAAGGTCAGAGAGGTCAGTGAATGCCGAGT | 6.42 | 5.64 | 3.38 | 4.41 | 0.711 | 5.09 | 4.76 | 4.98 | 1.97 | 3.42 | 3.77 | 4.39 | 1.15 | 1.93 | 3.94 | 6.31 | 12.2 | 5.87 | 1.83 | 5.17
